Molecules are shown by their SMILES. Screen size: about 310,000 compounds; about 11,000 (3.5%) were called active. Another 4% or so got no clear call; they are omitted. This excerpt belongs to a sample that is enriched for actives. A number with no mark means an inactive call. Calls follow the shape of the dose curve; as a rule, active = well fitted inhibition curve with a large enough effect; inconclusive = small, poorly fitted or top-dose-only effect, or another doubt; inactive = no such curve, though single readings can be large or run the other way.
Potency is read from the fitted curve at half-maximal effect.

The target of the assay is 4'-phosphopantetheinyl transferase ffp (Bacillus subtilis) (UniProt Q9F4F7). As to the kind of experiment: qHTS Assay for Inhibitors of Bacillus subtilis Sfp phosphopantetheinyl transferase (PPTase).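 Also: the enzyme is Sfp with the accession as filed and its product quenches rhodamine fluorescence.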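 As to largest response in the series, negative = inhibition: 0% = enzyme reaction without inhibitor and -100% = no enzyme wells.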 The conditions noted are these: Biochemical Sfp PPTase activity. A digest of the protocol:
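Buffer: 50 mM Hepes-Na pH 7.6, 10 mM MgCl2, 0.01% Nonidet P-40, 0.01% BSA. Enzyme 15 nM, pre-exposed to compound 15 min; substrates then added and fluorescence change tracked over 30 min.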
On to `O=C(Nc1ccccc1)Nc1ccc(C(F)(F)F)cn1`, for which the largest response in the series, negative = inhibition is 11.2%.
Consider `O=C(NN1C(=O)C2C3C=CC(O3)C2C1=O)c1ccccc1` (stereo not drawn), for which the Potency was 44.7 µM (active).
For the molecule `O=C(NCc1ccco1)C(c1ccncc1)N(C(=O)Cn1nnc2ccccc21)c1ccccc1` (stereo not drawn), the largest response in the series, negative = inhibition is 18%.
Consider `CCCOc1ccc(C2c3c(oc4cc(C)c(C)cc4c3=O)C(=O)N2CCCN2CCOCC2)cc1` (stereo not drawn), for which the Potency was 50.1 µM (active).
With `Cc1cccc(N2C(=O)c3ccc(C(=O)Nc4cccc(C(=O)O)c4)cc3C2=O)c1`, the largest response in the series, negative = inhibition was 8.86%.
Same read-out and setting: as for `CCCN1CC=C2C(C#N)=C(N)C(C#N)(C#N)C(c3cc(OC)ccc3OC)C2C1` (stereo not drawn), the figure is -12.4%; as for `CN1C(=O)CN2CCc3ccccc3C2c2cc(Cl)ccc21` (stereo not drawn), 11%; as for `O=C(CSc1nnc(-c2cccnc2)n1Cc1ccco1)c1ccc(Cl)cc1`, 5.12%.
Same read-out and setting: under `NS(=O)(=O)c1ccc(CCNC(=O)CNC(=O)Cc2ccccc2)cc1` stands -3.07%.
As for `Cc1ccc(/C=N/NC(=O)c2cc3ccccc3cc2O)o1`, the largest response in the series, negative = inhibition is 13.6%.
Still for that read-out and setting: under `Cc1nc(NC(=O)c2ccc3c(c2)OCCO3)ccc1Br` stands -0.776%; under `O=C(Nc1ccc(S(=O)(=O)NCC2CCCO2)cc1)c1ccc(F)cc1` (stereo not drawn), 10.5%.
On the same count and under the same terms, under `Cc1ccccc1N1CCN(CC(=O)NCc2ccc(Cl)cc2)CC1` stands 9.8%.
The same measure, in the same setting: under `O=C(Cc1cccs1)NCc1cccc(C(F)(F)F)c1` stands 6.74%.
For the molecule `Cc1cccc(NC(=O)c2sc3nc(N4CCOCC4)c4c(c3c2N)CCCC4)c1`, the Potency was 17.8 µM (active).
On to `O=S(=O)(c1ccccc1)c1nc(Cc2ccccc2)oc1N1CCOCC1`, for which the Potency was 44.7 µM (active).
With `S=C(Nc1ccc(Br)cc1)NC1CCN(Cc2ccccc2)CC1`, the largest response in the series, negative = inhibition is 5.78%.
`CC(C)c1ccc(NC(=O)Cn2ncc3ccccc32)cc1`: the largest response in the series, negative = inhibition was 13.4%.
The same measure, in the same setting: as for `Oc1oc(-c2ccccc2Br)nc1/C=N/c1ccccn1`, the figure is -0.12%.
Still for that read-out and setting: under `C/[N+]([O-])=C\c1ccc([N+](=O)[O-])o1` stands 10%; under `Oc1ccc(-c2[nH]ncc2-c2nc3ccccc3s2)c(O)c1`, 2.93%.
In the case of `Nn1c(SCC(=O)Nc2nccs2)nncc1=O`, the Potency was 22.4 µM (active).
Consider `CCOc1ccc(N2C(=O)/C(=C/c3ccc(C)o3)N(C)C2=S)cc1`, for which the Potency is 3.98 µM (active).
For the molecule `Cc1ccccc1C(=O)Nc1ccc(N2CCCCCC2)cc1`, the largest response in the series, negative = inhibition is -8.31%.
Same read-out and setting: under `CCOC(=O)C1(Cc2ccccc2C)CCCN(C(=O)c2ccc(COC)o2)C1` (stereo not drawn) stands -22.7%.
As for `COc1ccc(OCC(=O)NNC(=O)c2ccc(-c3ccccc3)cc2)cc1`, the largest response in the series, negative = inhibition is -6.16%.
Same read-out and setting: under `Clc1ccc(N/N=C/c2cccs2)nn1` stands -26.9%; under `O=S(=O)(/N=C(/Nc1ccccn1)c1ccccc1)c1ccc(Cl)cc1`, 27.1%.
For the molecule `Oc1ccc(Br)cc1/C=N/Nc1ccccn1`, the largest response in the series, negative = inhibition was 5.24%.
For the molecule `CCOc1ccc(N(CC(=O)Nc2ccccc2F)S(=O)(=O)c2c(C)[nH]c(=O)[nH]c2=O)cc1`, the largest response in the series, negative = inhibition is 9.89%.
Still for that read-out and setting: under `O=C(Nc1nnc(C2=COCCO2)o1)c1ccc([N+](=O)[O-])s1` stands 5.3%.
Still for that read-out and setting: as for `COC(=O)C(C(=O)OC)[C@@H]1CCCC(=O)C1`, the figure is -0.107%.
Still for that read-out and setting: as for `O=C(Cc1ccccc1)n1nc(-c2ccccc2)nc1NCc1ccco1`, the figure is 0.0328%.
As for `O=C(Oc1ccc(C(=S)N2CCOCC2)cc1)c1ccc(F)cc1`, the Potency was 50.1 µM (active).
On to `COc1ccc(NC(=O)CN2C(=O)COc3ccc(S(=O)(=O)N4CCOCC4)cc32)c(OC)c1`, for which the largest response in the series, negative = inhibition was 15.2%.
The same measure, in the same setting: under `CCc1ccc(OCC(O)CN2CCN(CCO)CC2)cc1` (stereo not drawn) stands 5.76%; under `CC1=CCC2C(=O)N(c3cccc(C(=O)NC(C)c4ccccc4)c3)C(=O)C2C1` (stereo not drawn), 5.16%.
In the case of `O=C(NNC(=S)NCCCN1CCOCC1)c1ccncc1`, the Potency is 28.2 µM (active).
As to `CC(=O)N1CSCC1C(=O)O` (stereo not drawn), the Potency was 20 µM (active).
For `COC(=O)c1ccc(NC(=O)CSc2nnc(CNc3ccc(OC)cc3)n2C)cc1`, the largest response in the series, negative = inhibition was 7.16%.
The same measure, in the same setting: under `CCOC(=O)c1ccccc1CN1C(=O)c2ccccc2S1(=O)=O` stands -2.27%.
In the case of `CC(C)c1nnc(NC(=O)CCC(=O)N2CCN(c3cccc(Cl)c3)CC2)s1`, the largest response in the series, negative = inhibition was 0.428%.
Still for that read-out and setting: as for `Cc1noc(C)c1CCC(=O)N1CCCC(CO)(Cc2ccccc2)C1` (stereo not drawn), the figure is -6.98%.
Consider `CCOC(=O)C1(Cc2cccc(OC)c2)CCN(Cc2csc(C(C)=O)c2)CC1`, for which the largest response in the series, negative = inhibition was 5.75%.
Same read-out and setting: under `CCOC(=O)N1CCC(N2Cc3cccc(C(=O)Nc4ccc(S(=O)(=O)N(CC)CC)cc4)c3C2=O)CC1` stands -1.4%.
Still for that read-out and setting: as for `Cc1cccc(C)c1NC(=O)COC(=O)c1ccccc1O`, the figure is -13%.
As to `CCN1/C(=C/C(=S)Nc2ccccc2)Sc2ccccc21`, the Potency is 14.1 µM (active).
With `COC(=O)[C@@]1(Cc2ccccc2)[C@H]2c3cc(C(=O)N4CCCC4)n(Cc4ccc(C)o4)c3C[C@H]2CN1C(=O)c1ccccc1`, the Potency is 56.2 µM (active).

For the origin of these results see PubChem BioAssay AID1490 (National Center for Advancing Translational Sciences (NCATS), 2009).
